The source made the active and inactive calls. Unless noted, the rule behind the calls is not given here.
Columns and labels:
[1] = system: Wnt5a (protein binding on small-molecule microarray); assay: Wnt5a binders on small-molecule microarray, primary screen, biophysical, 635/667 nm fluorescence (AID 1142); conditions: 635 nm fluorescence, higher = more signal;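 note: fluorescence read at 667 nm with signal to noise per printed feature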
[2] = cell viability in Huh7 cells, primary screen, cytotoxicity control for HCV replication inhibitor project, CellTiter-Glo luminescence, basal, 48 h (AID 1143); conditions: Huh7 HCV replicon, higher = more signal, called active from +8 up or from −8 down;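 note: Huh7 hepatoma cells carrying a hepatitis C replication reporter with no stimulus; test concentration not given here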
[3] = P. aeruginosa biofilm formation inhibitors, primary screen, PAO1 strain, BacTiter-Glo luminescence, LB-PBS (AID 1144); conditions: 12 h, higher = more signal
[4] = CREB reporter modulators without forskolin, primary screen, cell-based, PC12, CRE-LacZ reporter, unstimulated (AID 1145); conditions: no forskolin, luminescence, 4.5 h, higher = more signal, called active from +8 up or from −8 down
[5] = CREB reporter modulators under forskolin, primary screen, cell-based, PC12, CRE-LacZ reporter, forskolin-stimulated (AID 1146); conditions: luminescence, 4.5 h, higher = more signal, called active from +8 up or from −8 down;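 note: PC12 cells with 6xCRE LacZ reporter stimulated by forskolin 10 µM; beta-galactosidase reporter signal reflecting CREB driven transcription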
[6] = target: Streptavidin (Streptomyces avidinii) (UniProt P22629); assay: streptavidin binders on small-molecule microarray, primary screen, artefact control for SMM compound annotation, biophysical, 635/667 nm fluorescence (AID 1147); conditions: streptavidin binding, higher = more signal;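 note: signal reflects streptavidin binding to arrayed compounds as a control protein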
[7] = small-molecule binders of probe aInhba, primary screen, biochemical, small-molecule microarray, 635/667 nm fluorescence (AID 1148); conditions: higher = more signal;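 note: score merges 667nm spot fluorescence with signal-to-noise for antibody binding to printed compounds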
Torsin-1A (Homo sapiens) [8] = target: Torsin-1A (Homo sapiens) (UniProt O14656); assay: torsin A binders from cell lysate, primary screen, small-molecule microarray, wild-type, 635/667 nm (AID 1149); conditions: COS7 hTOR1A-WT lysate, 635 nm fluorescence, higher = more signal
Torsin-1A (Homo sapiens) [9] = target: Torsin-1A (Homo sapiens) (UniProt O14656); assay: small-molecule binders of mutant TOR1A in lysate, primary screen, cell lysate, small-molecule microarray, COS7 lysate, 635/667 nm fluorescence (AID 1150); conditions: COS7 hTOR1A mutant lysate, 635 nm fluorescence, higher = more signal;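 note: score pools 667 nm emission and signal to noise measuring lysate protein binding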
[10] = system: Sonic hedgehog protein (Shh); assay: small-molecule binders of Shh protein, primary screen, biochemical, small-molecule microarray, 635/667 nm fluorescence (AID 1151); conditions: small-molecule microarray binding, 635 nm fluorescence; higher = more signal;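 note: Shh protein binding to compounds spotted on small-molecule microarray slides; score combines spot fluorescence intensity with signal-to-noise across triplicate slides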

Torsin-1A (Homo sapiens), sequence (O14656 whole entry, looked up): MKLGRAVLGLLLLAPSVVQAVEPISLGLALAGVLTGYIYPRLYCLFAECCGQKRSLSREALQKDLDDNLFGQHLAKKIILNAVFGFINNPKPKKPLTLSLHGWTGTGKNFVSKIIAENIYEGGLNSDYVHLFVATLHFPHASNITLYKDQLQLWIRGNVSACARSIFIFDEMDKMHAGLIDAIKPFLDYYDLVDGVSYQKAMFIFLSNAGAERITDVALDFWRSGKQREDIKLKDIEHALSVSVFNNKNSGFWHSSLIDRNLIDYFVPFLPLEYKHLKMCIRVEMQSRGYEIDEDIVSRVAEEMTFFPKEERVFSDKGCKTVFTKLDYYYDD
Streptavidin (Streptomyces avidinii), sequence (P22629 whole entry, looked up): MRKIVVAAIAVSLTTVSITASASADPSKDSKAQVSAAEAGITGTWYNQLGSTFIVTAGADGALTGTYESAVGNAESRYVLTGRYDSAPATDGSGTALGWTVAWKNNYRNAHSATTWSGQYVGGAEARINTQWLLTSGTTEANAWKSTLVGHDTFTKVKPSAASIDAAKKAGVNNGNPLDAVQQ

| Compound | composite z-score [1] | z-score [2] | z-score [3] | z-score [4] | z-score [5] | composite z-score [6] | composite z-score [7] | composite z-score (Torsin-1A (Homo sapiens) [8]) | composite z-score (Torsin-1A (Homo sapiens) [9]) | composite z-score [10] |
| --- | --- | --- | --- | --- | --- | --- | --- | --- | --- | --- |
| CC(C)OC(=O)C=C1C[C@@H](c2cccc(Cl)c2)O[C@@H](c2cccc(Cl)c2)O1 | -0.0889 | -0.0636 (inactive) | -0.179 (inactive) | 0.192 (inactive) | 1.03 (inactive) | 0.776 | 0.0956 | 0.686 | -0.365 | -1.16 |
| COc1cc(CO)cc(I)c1O[C@H]1C=C(C(=O)NCCO)C[C@@H](NC[C@@H]2CCCO2)[C@@H]1O | -0.11 | 0.102 (inactive) | -0.69 (inactive) | 1.77 (inactive) | -0.809 (inactive) | -0.442 | -0.135 | 0.761 | 0.127 | 1.07 |
| Cc1ccc(C2C3C(=O)CC4C(=O)N(c5ccccc5)C(=O)C4C3CN2S(=O)(=O)c2ccc(C)cc2)cc1 (stereo not given) | 0.731 | -0.966 (inactive) | 0.538 (inactive) | -0.826 (inactive) | -0.743 (inactive) | 0.525 | 0.255 | 0.0484 | 0.392 | 0.205 |
| CCCCCN1CC=CC23O[C@@H]4C=CCOC(=O)[C@@H]4[C@H]2C(=O)N(C(C)CO)[C@@H]3C1=O (stereo not given in full) | -0.614 | 0.463 (inactive) | 0.397 (inactive) | -0.216 (inactive) | -0.315 (inactive) | -0.541 | -0.128 | 0.909 | -0.979 | -0.424 |
| C=CCC(OC(C)=O)[C@@H]1[C@@H](N(Cc2ccc(-c3cccc(C(F)(F)F)c3)o2)C(=O)Cc2ccc(OC)cc2)c2cc(OCCCO)ccc2N1C(=O)c1ccc2ccccc2c1 (stereo not given in full) | -0.301 | -1.54 (inactive) | -1 (inactive) | -0.0247 (inactive) | 1.52 (inactive) | -0.445 | -0.128 | -2.27 | 0.168 | 0.804 |

Reference: PubChem BioAssay
